Screening data (PubChem)
The list is not random: actives were taken first. Their share in the collection is about 27%.
CYP2C9 inhib: blocks human cytochrome P450 2C9; CYP2C9 Supersomes, luciferin-H conversion, luminescence; 96,000 compounds, 20% hits; P11712; inhibition, % at 5 µM;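 active means blocking of liver enzyme CYP2C9 beyond about 50% at 5 µM, limit read from the data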
Target sequence (P11712 whole entry, looked up): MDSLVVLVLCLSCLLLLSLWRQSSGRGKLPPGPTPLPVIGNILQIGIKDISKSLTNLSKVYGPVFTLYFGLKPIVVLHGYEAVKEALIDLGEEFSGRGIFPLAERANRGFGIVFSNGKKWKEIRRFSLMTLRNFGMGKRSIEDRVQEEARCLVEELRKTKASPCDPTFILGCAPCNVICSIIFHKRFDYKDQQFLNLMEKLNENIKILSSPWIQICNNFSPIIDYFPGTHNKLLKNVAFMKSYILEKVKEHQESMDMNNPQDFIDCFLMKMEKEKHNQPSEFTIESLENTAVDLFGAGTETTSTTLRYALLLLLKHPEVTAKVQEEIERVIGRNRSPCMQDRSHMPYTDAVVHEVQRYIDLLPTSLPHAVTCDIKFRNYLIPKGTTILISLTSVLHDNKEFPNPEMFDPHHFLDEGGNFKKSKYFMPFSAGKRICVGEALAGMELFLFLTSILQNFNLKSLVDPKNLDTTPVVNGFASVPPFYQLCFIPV
Cav32 inh: inhibitors of human Cav3.2 T-type calcium channel | 100,000 compounds, 4% hits | AID 449739 | Cav3.2-expressing cells, Fluo-4 calcium fluorescence FDSS; hits give low values | B-score at 10 µM;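 active means single-dose well whose peak fluorescence ratio is a statistical outlier from its plate by either plate-standardised score or position-corrected B-score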
CYP2C9 activ: CYP2C9 (human) activation. P11712. recombinant CYP2C9, luciferin-H conversion, luminescence; hits give high values; factor 1 = untreated enzyme, 0 = blocked. activation factor at 5 µM. 96,000 compounds, 1.4% hits. AID 1024;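 active means activation factor of 2 or more for CYP2C9 at a 5 µM dose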
CYP2C19 act: cytochrome P450 2C19 (human) activation; recombinant CYP2C19, luciferin-H EGE luminescence; hits give high values; 0 = fully inhibited enzyme, 1 = untreated enzyme; activation factor at 5 µM; 96,000 tested, under 10 active; AID 1025;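 active means activation factor of at least 2 at 5 µM in the primary screen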
CYP2C19 inhib: inhibitors of human CYP2C19; P33261; CYP2C19 Supersomes, luciferin-H EGE luminescence, 30 min; inhibition, % at 5 µM; 96,000 compounds, 21% hits;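 active means CYP2C19 inhibition above a set limit at 5 µM in the primary screen, cut at about 50% in these data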
Large screens that a line does not name were inactive.

COc1ccccc1CNc1nc2nc3c(c(=O)n2[nH]1)CCC3	CYP2C9 inhib 75.5
Cc1cccc(C2CC(c3ccc(F)cc3)Nc3nc(N)nn32)c1 (stereo not given)	CYP2C19 inhib 58.0
CN1CCN(Cc2cc(=O)oc3cc4c(cc23)CCC4)CC1	CYP2C9 inhib 64, CYP2C19 inhib 63
O=C(c1ccco1)N1CCN=C1SCc1c(F)cccc1Cl	none
COc1cc(NS(=O)(=O)c2ccc(N/C=C(\C#N)c3nc4cc(Cl)ccc4o3)cc2)nc(OC)n1	CYP2C9 inhib 63
Cc1ccccc1Cn1ccc(NC(=O)c2cc3nc(-c4ccco4)cc(C(F)(F)F)n3n2)n1	CYP2C9 inhib 58, CYP2C19 inhib 50
C=CC[n+]1c(-c2ccc(OCC)cc2)csc1NNC(=O)Nc1ccccc1	none
Cc1c(Cl)c([N+](=O)[O-])nn1CC(=O)Nc1c(C)n(C)n(-c2ccccc2)c1=O	none
CC(=O)Nc1cc(NC(C)=O)cc(C(=O)NC(C)(C)C)c1	none
Cc1ccc(/C=N/NC(=O)CSc2nc3ccccc3n2C)s1	none
COc1ccc(-c2nc(-c3ccccc3)c(-c3cc([N+](=O)[O-])ccc3C)[nH]2)cc1O	CYP2C9 inhib 74, CYP2C19 inhib 77
COc1ccc(N(C(=O)Cn2nnc3ccccc32)C(C(=O)NCc2ccco2)c2cccnc2)cc1 (stereo not given)	CYP2C19 inhib 78
O=C(c1cccc(F)c1)N1CCN(c2cccc(Cl)c2)CC1	CYP2C9 inhib 85.7, CYP2C19 inhib 94.2
C#Cc1ccc([C@H]2C=C(C(=O)O)O[C@@H](OCCCCO)C2)cc1	none (no result: CYP2C9 inhib, CYP2C9 activ, CYP2C19 act, CYP2C19 inhib)
Cc1ccc(S(=O)(=O)n2nc(C)cc2C)cc1	none
CC1CCN(CCCNC(=O)c2cn(C)c3ccc(S(=O)(=O)N4CCCC4)cc3c2=O)CC1	none (no result: Cav32 inh)
O=C(O)c1cccc(S(=O)(=O)N2CCSCC2)c1	none
CCOC(=O)CC1ON(C)C(=O)N1c1ccc([N+](=O)[O-])cc1 (stereo not given)	CYP2C19 inhib 98
Clc1ccc(CSc2nnc(NC3=NCCCCC3)s2)cc1	CYP2C9 inhib 67, CYP2C19 inhib 91
CC(C)c1cc(Br)ccc1OCCCN1C(=O)NC(C)(C)C1=O	CYP2C9 inhib 78, CYP2C19 inhib 92
CCOC(=O)N1CCN(C(=O)CSCC(=O)Nc2nc(-c3ccccc3)cs2)CC1	none (no result: CYP2C9 inhib, CYP2C9 activ, CYP2C19 act, CYP2C19 inhib)
O=C(OCn1ncc(Br)c(Br)c1=O)c1c(F)cccc1F	CYP2C19 inhib 83.3
COc1ccc(CNC(=O)Cn2nc(-c3ccc4c(c3)OCCO4)ccc2=O)cc1	CYP2C9 inhib 60
CN(CC(=O)NCc1ccncc1)S(=O)(=O)c1ccccc1	CYP2C9 inhib 83.4, CYP2C19 inhib 94.3
CC1Oc2ccccc2N(Cc2ccccc2F)C1=O (stereo not given)	CYP2C9 inhib 66.9, CYP2C19 inhib 89.8
Cn1c(=O)c2c(SCc3ccccn3)nc(C3CC3)nc2n(C)c1=O	none
CC(C)OCCCNC(=O)c1ccccc1Oc1ccccc1	none
Cn1c(=O)c(C(=O)CSc2nncs2)c(N)n(Cc2ccccc2)c1=O	CYP2C9 inhib 62.1, CYP2C19 inhib 90.7
CC(C)NC(=O)CSc1nnc(-c2ccc(S(=O)(=O)N3CCCC3)cc2)n1CC1CCCO1 (stereo not given)	none
Cc1csc(NC(=O)CSc2nnc(-c3ccncc3)o2)n1	CYP2C19 inhib 55
Cc1cc(C(=O)N2CCN(Cc3ccc4c(c3)OCO4)CC2)cs1	CYP2C9 inhib 59.2, CYP2C19 inhib 96.2
CCN(CC)C(=O)C1CCCN(Cc2ccccc2)C1 (stereo not given)	none
CCN(CC)S(=O)(=O)c1cccc(NC(=O)COC(=O)c2ccc(Br)o2)c1	CYP2C9 inhib 65
CCN1N=C(c2cc(Cl)sc2Cl)CSC1=O	none (no result: CYP2C9 inhib, CYP2C9 activ, CYP2C19 act, CYP2C19 inhib)
O=C(C1CC1)N1CCN=C1SCc1ccccc1	CYP2C19 inhib 83
O=S(=O)(N/N=C/c1c(F)cccc1Cl)c1ccccc1	CYP2C19 inhib 66 (no result: Cav32 inh)
COc1ccc(CC(=O)NC2=NCCS2)cc1	CYP2C19 inhib 76.5
Cc1ccc(C(=O)c2cc([N+](=O)[O-])ccc2N2CCN(C)CC2)cc1	none
N/C(=N\OC(=O)CC1CCCCC1)c1ccccn1	none
CC(c1ccccc1)C1C(C#N)=C(N)OC2=C1C(=O)CCC2 (stereo not given)	CYP2C19 inhib 62 (no result: Cav32 inh)
CCOC(=O)C1CCCN(C(=O)C2CCCN(S(C)(=O)=O)C2)C1 (stereo not given)	none
Cc1ccnc(N2C(=O)C3C4CC(C(Br)C4Br)C3C2=O)c1 (stereo not given)	none
O=C(CSc1nnnn1-c1cccc2c1CCCC2)NC1CCCC1	CYP2C9 activ 3
CC(=NC(C)C)C1=C(O)CCC1=O	none
CN1C(=O)CC(C(=O)O)SC1=Nc1ccc(F)cc1 (stereo not given)	none (no result: CYP2C9 inhib, CYP2C9 activ, CYP2C19 act, CYP2C19 inhib)
Cc1ccc(-c2nc3ncccn3c2Nc2ccc3c(c2)OCCO3)o1	CYP2C9 inhib 52.6
O=C(CCN1CCc2ccccc2C1)Nc1ccccc1	CYP2C9 inhib 60.5, CYP2C19 inhib 91.4
COc1cc2c(cc1OC)C(c1ccc3c(c1)OCO3)CC(=O)N2 (stereo not given)	none
CCOC(=O)N1CCN(C(=O)COc2ccc(Br)cc2Cl)CC1	CYP2C19 inhib 86
COc1ccc(Nc2oc(COc3ccc(C)cc3)nc2C#N)cc1	none (no result: CYP2C9 inhib, CYP2C9 activ, CYP2C19 act, CYP2C19 inhib)
CC(C)(C)N=C1NC(=NC(C)(C)C)c2ccccc21	none
CCCCn1c(=O)c2ccccc2c2ccccc2c1=O	CYP2C9 inhib 72, CYP2C19 inhib 82
CN(C)c1ccc(/C=C/c2cc[n+]([O-])cc2)cc1	CYP2C9 inhib 54, CYP2C19 inhib 92 (no result: Cav32 inh)
COc1cccc(CNc2nc3nc(C)cc(C)n3n2)c1	none
Cc1ccc(OCC(=O)N(C)CCc2ccccn2)cc1	none
Cc1cc(C)n(-c2ccc(C(=O)NCc3ccc4c(c3)OCO4)cc2)n1	none
Nc1nc(CN2CCN(c3ccccc3F)CC2)nc(Nc2ccccc2)n1	CYP2C9 inhib 77.4
CCOC(=O)c1c(C)nn(Cc2ccccc2)c1N	none
CC1(C(=O)NC2CCCCCCC2)CCC(=O)N1CCN1CCOCC1 (stereo not given)	none
